Source: PubChem BioAssay (National Center for Advancing Translational Sciences (NCATS))
ATXN viability = viability counter-screen for ATXN expression inhibitors; Potency, µM (highest dose often 56.7 µM), actives largely listed as cytotoxic; 400,000 compounds, 0.49% hits; S2 cells (HEK-293 line with an ATXN2-luciferase reporter) viability, CellTiter-Fluor protease fluorescence, 24 h; further: nearly all actives have a fitted effect of over 40% in size
ATXN2 expr inh = inhibitors of ATXN2 expression; 360,000 compounds, 0.72% hits; Potency, µM (titrated, usually from 57 µM), without a hit: at the highest dose activity change, negative = inhibition, hits mostly inhibitors; HEK-293 ATXN2-luciferase reporter, luminescence, 24 h; further: on the % scale 0 is the no-effect control and ±100 the full control effect; nearly all actives have a fitted effect of over 55% in size
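qHTS (up to 57 uM final) was run with 24 h compound exposure of reporter cells at 37 °C. Each well was multiplexed: SteadyGlo luminescence measured ATXN2-luciferase expression after a fluorogenic Gly-Phe-AFC viability readout (25 uM final).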
TGFb SMAD3 inh = blocks TGF-b signaling. HepG2 CAGA-GFP TGF-b/SMAD3 reporter, GFP fluorescence, 18 h; TGF-beta stimulated, 500 pg/mL final. Potency, µM (top dose mostly 46.1 µM), for the others: top-dose activity, negative = inhibition, most hits filed as inhibitors. 410,000 compounds, 1.2% hits. AID 588855; further: on the % scale 0 is the no-effect control and ±100 the full control effect; nearly all actives have a fitted effect of over 65% in size
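HEPG2 CAGA-GFP reporter cells (1000/well, DMEM with 1% FBS) received compounds, then recombinant TGF-beta at 500 pg/mL final for 18 hours at 37 degrees C. Per-cell GFP summed per well was normalised to unstimulated and stimulated DMSO controls before curve fitting.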
HT1080-NT tox = kills 2HG-producing HT-1080-NT fibrosarcoma cells; HT-1080-NT fibrosarcoma viability, CellTiter-Glo ATP luminescence, 48 h; Potency, µM (doses to about 46.1 µM), inactives show top-dose activity, negative = less viability, hits mostly cytotoxic; 360,000 compounds, 1.6% hits; AID 686970;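 further: NT is the 2HG producing partner of a matched IDH1 knockdown line; 0% = DMSO-treated cells and -100% = media-only wells without cells; nearly all actives have a fitted effect of over 55% in size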
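A 48-hour cytotoxicity screen used HT-1080-NT cells plated 2 hours before compound delivery. ATP-based CellTiter-Glo luminescence measured viability, normalized to DMSO and no-cell controls.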
HepG2 viability = counter-screen for TGF-b inhibitors: cytotoxicity in HepG2 cells | HepG2 CAGA-GFP viability, ATP luminescence, 18 h | Potency, µM (titrated, usually from 46.1 µM), for the others: at the highest dose activity change, negative = cytotoxicity, usual class: cytotoxic | 410,000 compounds, 0.76% hits | AID 588856
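CellTiter-Glo luminescence gave cytotoxicity after 18 hours at 37 degrees C. The cells were HepG2 CAGA-GFP in 1% FBS DMEM, stimulated with 500 pg/mL TGF-beta after compound addition. %Activity was normalised to no-cell wells (complete cell-killing) and DMSO (no toxicity), and curves were fitted and classified.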
HT1080 IDH1KD tx = kills HT-1080 cells with IDH1 knockdown; HT-1080 IDH1 knockdown viability, ATP luminescence, 48 h; Potency, µM (top dose mostly 46.1 µM), without a hit: at the top dose activity, negative = toxicity, most hits filed as cytotoxic; 360,000 compounds, 2% hits;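 further: 0% = DMSO wells and -100% = cell-free medium wells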
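Knockdown cells (IDH1KD HT-1080) received compounds 2 h after plating at 750 cells/well and were kept 48 h at 37 °C in 5% FBS RPMI. A CellTiter-Glo luminescence read gave % activity for curve fitting.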
* hit, by the source's call; i = inactive; ? = inconclusive; · = not tested or not shown; ! = not active in a repeat. Shown are actives, neighbours in structure and some others; about 3.8% of the full set was active somewhere. The call rests on the fitted dose curve; in most records, active means well fitted curve in the direction sought with a large enough effect; inconclusive means small, poorly fitted or top-dose-only effect, or another doubt; inactive means no such curve, though single readings can be large; an effect the other way counts as inactive or inconclusive. Potency means the concentration at half of the fitted maximal effect.

SMILES | ATXN viability | ATXN2 expr inh | TGFb SMAD3 inh | HT1080-NT tox | HepG2 viability | HT1080 IDH1KD tx
CSc1nc(N(C)NC(=O)c2ccccc2)c2ccccc2n1 | ? | -19% | -7% | 0.58µM* | 3% | 0.58µM*
COc1ccccc1-c1cc2c(c(OC)c1)OCCN(CCC(C)c1ccc(C)o1)C2 (stereo not drawn) | i | · | · | · | · | ·
Cc1csc2sc(-c3ccnc(SCC(=O)NCc4ccccc4)n3)c(C)c12 | i | -1% | ? | 3.3µM* | -5% | 2.3µM*
COc1ccc2nc(C)cc(N/N=C/c3cccc(OC)c3O)c2c1 | · | ? | ? | ? | -101% | 16µM*
COc1ccc(C(C)=O)c(O)c1 | · | 15µM* | · | · | · | ·
Cc1ccccc1Nc1cc(C(=O)NC2CCC(C)CC2)c2ccccc2n1 (stereo not drawn) | i | 43% | -19% | · | -28% | ·
CC1C(=O)N2CCCc3cc(NC(=O)C(=O)NCCCc4ccccc4)cc1c32 (stereo not drawn) | i | 6% | -3% | -8% | -41% | -19%
O=C(N/N=C\c1c(O)ccc2ccccc12)c1ccc(S(=O)(=O)N2CCCCC2)cc1 | · | 0.53µM* | 0% | ? | 19% | ?
CC(=O)c1cccc(NC(=O)C2Cc3c(-c4ccc5c(c4)OCO5)ccnc3O2)c1 (stereo not drawn) | ? | ? | 5% | -5% | -39% | -25%
CC(C)(C)NC(=O)CON=C1c2ccccc2-c2ccccc21 | ? | 7% | ? | -1% | 10% | -1%
OC[C@H]1O[C@@H](n2cnc3c(Nc4ccccc4)ncnc32)[C@H](O)[C@@H]1O | i | 37% | -6% | 0% | -10% | -9%
NC1=NC(=O)/C(=C\c2ccc(-c3ccccc3[N+](=O)[O-])o2)S1 | · | · | · | 20µM* | · | ?
O=C(C[N+]1(CCc2ccccc2)CCOCC1)c1ccccc1 | · | · | 5% | · | -33% | ·
CCCC(=O)Nc1nnc(SCc2cc(=O)n3cccc(C)c3n2)s1 | · | · | -3% | · | 9% | ·
Cc1sc(-n2c(C)cc(/C=C3\SC(=S)NC3=O)c2C)c(C#N)c1C | ? | 10% | ? | 13µM* | -72% | 11µM*
C/C(CC(=O)Nc1cc(Cl)ccc1Cl)=N\NC(N)=S | i | 3% | -21% | -8% | 1% | -4%
C=CCN(C(=O)CSc1nc2c(sc3ccccc32)c(=O)n1CCN(CC)CC)c1ccccc1 | ? | ? | 18µM* | ? | -21% | ?
O=C(/C=C/c1ccccc1[N+](=O)[O-])c1ccccc1Br | ? | ? | ? | ? | 0% | 21µM*
O=C(Nc1nc(-c2ccc(Cl)cc2)cs1)NC1CCCCC1 | i | -10% | 11µM* | -25% | -35% | ?
COc1cc(CN2CCCC(n3cc(C(=O)N4CCCCC4)nn3)C2)cc(OC)c1 (stereo not drawn) | i | · | · | · | · | ·
O=C1N(Cc2cccc(Cl)c2)C[C@@H]2C[C@@H](c3cccn3-c3cccnc3)N3CCC[C@@]123 | ? | ? | 16µM* | -7% | -42% | -24%
COc1ccc(-n2cc(-c3ccccc3)c3c(NCCCN4CCOCC4)ncnc32)cc1 | · | ? | 10% | 21µM* | -20% | 18µM*
O=C1c2ccccc2C(=O)N1CCN1CCCCC1 | i | 7% | -14% | 8% | 2% | 6%
Cc1cc(C)c(S(=O)(=O)N2CCC(n3c(C(F)(F)F)nc4cccnc43)CC2)c(C)c1 | i | 7% | -1% | · | -12% | ·
Cc1ccc(F)c(NC(=O)/C(C#N)=C(\O)c2ccc(C(C)(C)C)cc2)c1 | i | · | 13µM* | -28% | 13µM* | ?
SMILES | ATXN viability | ATXN2 expr inh | TGFb SMAD3 inh | HT1080-NT tox | HepG2 viability | HT1080 IDH1KD tx
CC(C)N(C(=O)N1CCN(c2ccnc3cc(Cl)ccc23)CC1)C(C)C | ? | 25µM* | 0% | -21% | 1% | -21%
CC(=O)Nc1cc(-c2cccc(C(=O)NCCN(C)C)c2)cn2c(-c3ccc(S(C)(=O)=O)cc3)cnc12 | i | 5% | -3% | 4% | -13% | 2%
Cc1ccc(-c2nnc(N3CCN(C(=O)COc4ccccc4)CC3)c3ccccc23)cc1 | i | ? | ? | ? | -28% | ?
Cc1cccc(C(=O)NNC2=C(C(=O)C(F)(F)F)CCC2)c1O | i | ? | ? | 21µM* | -44% | 21µM*
NC(N)=Nc1ccc(/C=C2\C=Cc3ccccc32)cc1 | · | · | 16µM* | · | -106% | ·
COc1ccccc1-c1cc(C(F)(F)F)nc(N2CCCC2)n1 | i | 4% | -21% | 1% | -14% | 5%
COc1cc(/C=C2/SC(=O)NC2=O)ccc1OCc1ccccc1 | i | 18% | ? | 23µM* | -22% | ?
O=C(Cn1cc(SCc2ccc(C(F)(F)F)cc2)c2ccccc21)N1CCCC1 | · | · | ? | · | 10µM* | ·
Cc1c(C(=O)OCC2CCCO2)[nH]c2c1C(=O)CC(c1ccco1)C2 (stereo not drawn) | i | -5% | -3% | ? | -25% | 2.9µM*
COc1ccc(-c2c(C)c3ccc(O)c(CN4CCCCC4)c3oc2=O)cc1OC | · | 1% | -5% | · | -1% | ·
N#C/C(=N\Nc1ccc(Cl)cc1)C(N)=S | ? | ? | ? | 9.2µM* | -37% | 2.3µM*
